In all, about 35,000 sequences were measured (“fluorescence intensity (a.u.)”: median about 10,000, highest 2% from about 52,000 on). For the sample, the highest values were picked, then their nearest neighbours and some sequences at random.
Each sequence was assayed against T1, OsWOX13 (Oryza sativa, UniProt Q5QMM3 1-267) (assay: protein-binding microarray (RPBM); PBS, 2% BSA, 51.3 ng/ul salmon testes DNA, 50 uM zinc acetate, 200 nM TF, 25 C, 1 h; high values mean tight binding). Conditions: protein: recombinant; tags: N-terminal polyhistidine and DsRed monomer fusion (pET32a); label: CyDye5-dUTP incorporated in the synthesized complementary strand; 3' TTTTT single-stranded linker to array surface; dsDNA, one strand shown.
T1 sequence: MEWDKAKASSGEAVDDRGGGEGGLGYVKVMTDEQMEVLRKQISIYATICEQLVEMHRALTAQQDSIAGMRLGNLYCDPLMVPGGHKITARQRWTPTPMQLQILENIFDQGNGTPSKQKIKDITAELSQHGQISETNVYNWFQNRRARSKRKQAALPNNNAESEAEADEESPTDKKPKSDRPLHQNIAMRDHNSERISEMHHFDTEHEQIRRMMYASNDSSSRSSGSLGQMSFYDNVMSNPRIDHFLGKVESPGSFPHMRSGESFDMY
Method in brief: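 Ni–NTA purification followed expression in E. coli BL21-CodonPlus of transcription factors fused N-terminally to a polyhistidine tag and DsRed. At 200 nM in PBS with 2% BSA, salmon testes DNA and 50 µM zinc acetate, the protein was incubated for 1 h at 25 °C with a custom Agilent array that had been primer-extended with Cy5-dUTP and blocked with 2% BSA. After washing, the array was read on an Axon 4000B scanner. The binding signal is per-feature fluorescence intensity in arbitrary units.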
In the case of “AAAGTAGTTAATTACTGCTAATTACATGGATTAGTTGGGTCGGAGTCACCTAGTGCAG”, the binding signal is reported as 33500 fluorescence intensity (a.u.).
For “CGTAGATTTGACCGAACAAATTGTACAGTAATGTACTAGGCGGAGTCACCTAGTGCAG”, the binding signal was 20100 fluorescence intensity (a.u.).
With “TCTCCGTCCCCATCACCCTCGCAATTACTCCACCCGCCGGCGGAGTCACCTAGTGCAG” the binding signal was 5550 fluorescence intensity (a.u.).
With “ATATGATTATGTGATAATGTTTGAGAGTACAAACAAATGACGGAGTCACCTAGTGCAG” the binding signal was 19000 fluorescence intensity (a.u.).
In the case of “CTAATGACGAGATTAATTAGGCTTAATAAATTCGTCTCGCCGGAGTCACCTAGTGCAG”, the binding signal is reported as 54800 fluorescence intensity (a.u.).
“AGTACAAATGACGGATTAATTAGGCTTAATAAATTCGTCTCGGAGTCACCTAGTGCAG” was tested, and the binding signal was 19200 fluorescence intensity (a.u.).
“ATAATAAGATTAAAATAACATTTACCCGTTGCAAAGCACGCGGAGTCACCTAGTGCAG” was tested, and the binding signal was 3610 fluorescence intensity (a.u.).
With “AGCTTTTCAGACTGAAAATGTAATAGACAACCTTATCAGACGGAGTCACCTAGTGCAG” the binding signal was 3810 fluorescence intensity (a.u.).
“TATAATTTAAATTCAAATTTGAATCGGGTATGTAAACTTTCGGAGTCACCTAGTGCAG” was tested, and the binding signal was 15500 fluorescence intensity (a.u.).
In the case of “CAAACAAGCCAGCTCAATCAATCATCGAGCTAGCTGAGCTCGGAGTCACCTAGTGCAG”, the binding signal is reported as 8080 fluorescence intensity (a.u.).
“GGTCCAATCAACATGAATAACAAAACAAAGGAAATGGATTCGGAGTCACCTAGTGCAG” was tested, and the binding signal was 17100 fluorescence intensity (a.u.).
With “CATACATATGTAATTTACTTCGATTCGATTAAATTGGCAGCGGAGTCACCTAGTGCAG” the binding signal was 7090 fluorescence intensity (a.u.).
For “TTCTGTAATTGATGCTCCTGCATTTTAGTGTATAAGTGTACGGAGTCACCTAGTGCAG”, the binding signal was 36500 fluorescence intensity (a.u.).
For “ATGTTGATTGTCTAAAATCACAGATTTAGCACATTATCGACGGAGTCACCTAGTGCAG”, the binding signal was 29800 fluorescence intensity (a.u.).
“ATTTCTTAATTTAATGCTATTCTGACTCCTTGCACCTCTACGGAGTCACCTAGTGCAG” was tested, and the binding signal was 12300 fluorescence intensity (a.u.).
For “TCAGTATGTGATTGATTGAAAACTGAAATGGTAGACATACCGGAGTCACCTAGTGCAG”, the binding signal was 53400 fluorescence intensity (a.u.).
For “TCATATGATTAGGATATATCACATCTCATTATATTATATGCGGAGTCACCTAGTGCAG”, the binding signal was 17800 fluorescence intensity (a.u.).
For “GTTAAACTAATTTGAATTTGTTAGTACAGTTTGCATTTCACGGAGTCACCTAGTGCAG”, the binding signal was 25500 fluorescence intensity (a.u.).
For “AAAATTGAAATTTTCAACATTAAATTTGGATTAGATTTTGCGGAGTCACCTAGTGCAG”, the binding signal was 19200 fluorescence intensity (a.u.).
With “AATTGAGACTTCGGTAAAACTTAAGGGACTAAATTAACTACGGAGTCACCTAGTGCAG” the binding signal was 52700 fluorescence intensity (a.u.).
For “GATCGAATTGGTAAATCAAATGTCTCTAAATTCTCTCCATCGGAGTCACCTAGTGCAG”, the binding signal was 4550 fluorescence intensity (a.u.).
For “CCTAAATTATTCTAAAATTAAAATGTTAATGGGGAAGTATCGGAGTCACCTAGTGCAG”, the binding signal was 19900 fluorescence intensity (a.u.).
“AAAATATAATCAAAATAATTTACTTATCCATGTAATCATACGGAGTCACCTAGTGCAG” was tested, and the binding signal was 3770 fluorescence intensity (a.u.).
With “GTAAATATTAATGAATTGCTTGTTTATGTTTAAATAAATGCGGAGTCACCTAGTGCAG” the binding signal was 4960 fluorescence intensity (a.u.).
In the case of “ATTAATTAACAATAATAAGTGATTAATAATTAATTAATCGCGGAGTCACCTAGTGCAG”, the binding signal is reported as 44200 fluorescence intensity (a.u.).
“CTAATCTAATCATCGGATTAGGAAATAAGTAAGCAAACAACGGAGTCACCTAGTGCAG” was tested, and the binding signal was 6880 fluorescence intensity (a.u.).
For “GTTGTATGATTGACACTAGATCGAGAAAAGGTGCGACAAACGGAGTCACCTAGTGCAG”, the binding signal was 23500 fluorescence intensity (a.u.).
In the case of “GTGATTGATGCCGCCTGGGTTAGTTCAACTATTGCTGCATCGGAGTCACCTAGTGCAG”, the binding signal is reported as 55400 fluorescence intensity (a.u.).
In the case of “GAGTAAATTGCACACGGATGCAATCAATTGACCTGTGCTGCGGAGTCACCTAGTGCAG”, the binding signal is reported as 20000 fluorescence intensity (a.u.).
With “TTGATGATGTAACGTACGGTTGATTAATAATAAATTAGGTCGGAGTCACCTAGTGCAG” the binding signal was 18400 fluorescence intensity (a.u.).
With “CCTAATTAATCTGTCATTAGCAAATATTTATTGTAGCATCCGGAGTCACCTAGTGCAG” the binding signal was 47000 fluorescence intensity (a.u.).
With “TTAGTTTAATTAAATGTAACATTGAGTATATTTTGATAATCGGAGTCACCTAGTGCAG” the binding signal was 16700 fluorescence intensity (a.u.).
In the case of “ATGATTGATCCATGAATCCCATTATCCATCATCCTCGAGTCGGAGTCACCTAGTGCAG”, the binding signal is reported as 63300 fluorescence intensity (a.u.).
“CCCCATCGTCACTTATAATTTATGAATAAAACTTTTAGATCGGAGTCACCTAGTGCAG” was tested, and the binding signal was 4840 fluorescence intensity (a.u.).
In the case of “TATGTAATTATTATTTATTTTATTGTGATTTGATTCATCACGGAGTCACCTAGTGCAG”, the binding signal is reported as 31400 fluorescence intensity (a.u.).
With “GATTAATGATTAATTAATAATATGTTAATGAGTTTTATCCCGGAGTCACCTAGTGCAG” the binding signal was 52500 fluorescence intensity (a.u.).
With “GATAAGTAAATTAATTGGAAGAAAGAAATCAGTGGGGAGGCGGAGTCACCTAGTGCAG” the binding signal was 13500 fluorescence intensity (a.u.).
“ACTTAATTATTGTTATGATTCATTCATGCATAAAGCGGTGCGGAGTCACCTAGTGCAG” was tested, and the binding signal was 55700 fluorescence intensity (a.u.).
With “CCGCACTCTATTATTGTATTGATTAGCTTGTGTCATTCGCCGGAGTCACCTAGTGCAG” the binding signal was 20500 fluorescence intensity (a.u.).
For “TAAGTAATTGATTGGTAGCCAGCTTCTAACTTCTAGCTTACGGAGTCACCTAGTGCAG”, the binding signal was 63600 fluorescence intensity (a.u.).
For “TGCTAATGATGGATTAATTAAGCTTAATAAATTCATCTCGCGGAGTCACCTAGTGCAG”, the binding signal was 53700 fluorescence intensity (a.u.).
With “GATAATGGTAGTGATTGGTTGAGGCTTGAGAGTAGATGTACGGAGTCACCTAGTGCAG” the binding signal was 30600 fluorescence intensity (a.u.).
For “CTACTGATTGTATTGATTGGGTAGCTGGATTGAAGTTAATCGGAGTCACCTAGTGCAG”, the binding signal was 57000 fluorescence intensity (a.u.).
In the case of “AGCTAGGTCAATCATGCATGCATGAATATGTGGCCGAGTTCGGAGTCACCTAGTGCAG”, the binding signal is reported as 3270 fluorescence intensity (a.u.).
In the case of “TGAAATGTAATTGTGATTTTATCTTGAAATGATCCGATGGCGGAGTCACCTAGTGCAG”, the binding signal is reported as 31400 fluorescence intensity (a.u.).
With “AACCCAATAACGGTAACTGACAAAACGATGAAAACCAAACCGGAGTCACCTAGTGCAG” the binding signal was 4460 fluorescence intensity (a.u.).
In the case of “CTTCTAATTTTGTTAATTGGGAAGACATCATAGAGTGGAACGGAGTCACCTAGTGCAG”, the binding signal is reported as 65400 fluorescence intensity (a.u.).

Reference: article PMC7819943, “Rice protein-binding microarrays: a tool to detect cis-acting elements near promoter regions in rice”
